Reference: paper PMC5540273 (PLoS ONE, 2017)

Test system: AKT2
Settings: concentration: 1 μM, replicates: in singlicate; n = 1
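Further: KINOMEscan kinase panel screen.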

**Q.** For `COc1ccc(NC(=O)c2ccoc2)cc1-c1ccc(C(=O)NCC2CC2)cc1` [GW810437], which “%Inh” value is on record?
**A.** 0%

**Q.** How did the “%Inh” value turn out when `CC(=O)Nc1cn2nc(Oc3cccc(NC(=O)c4cccc(C(F)(F)F)c4)c3)ccc2n1` was run?
**A.** 0%

**Q.** How did the “%Inh” value turn out when `Cc1ccc(C)c(NC(=O)Nc2ccc(C)c(-c3ccc(C(=O)Nc4ccncc4)cc3)c2)c1` [GSK1398473] was run?
**A.** 0%

**Q.** Which “%Inh” value does the source give for `CN(C)c1ncnc2nc[nH]c12` [SKF-31736] here?
**A.** 0%

**Q.** Which “%Inh” value does the source give for `Cc1ccc(O)cc1Nc1ccnc2cc(-c3ccc(CN4CCCCC4)o3)ccc12` [GW557777] here?
**A.** 3%

**Q.** Which “%Inh” value does the source give for `Cl.Cl.NCC(NC(=O)c1cc(-c2cccnc2)c(-c2ccnc3[nH]ccc23)s1)c1ccccc1` (stereo not shown) [GSK1323434] here?
**A.** 10%

**Q.** With `CC(C)NCC(Cc1ccccc1)NC(=O)c1cc(Br)c(-c2ccnc3[nH]ccc23)s1.Cl.Cl` (stereo not shown) [GSK1383281] as the compound, how does the “%Inh” value read?
**A.** 73%

**Q.** For `COc1cccc(NC(=O)NCCNc2ccnc(Nc3ccc(F)cc3)n2)c1` [GSK1379879], which “%Inh” value is on record?
**A.** 0%

**Q.** Which “%Inh” value does the source give for `Cc1cc(-c2ccnc(Nc3cccc(C#N)c3)n2)cc(C)c1O` [GSK1440913] here?
**A.** 0%

**Q.** Which “%Inh” value does the source give for `Cc1ccc(O)cc1Nc1ccnc2ccc(C(C)(C)C)cc12` [GW856805] here?
**A.** 29%

**Q.** With `O=C(Nc1n[nH]c2nc(-c3ccccc3)ccc12)C1CC1` [SB-708999] as the compound, how does the “%Inh” value read?
**A.** 9%

**Q.** Which “%Inh” value does the source give for `Cl.Cl.NC(CNC(=O)c1cc(Br)c(-c2ccnc3[nH]ccc23)s1)c1ccccc1` (stereo not shown) [GSK1322949] here?
**A.** 15%

**Q.** `Cn1cc(-c2cnc(N)c3c(-c4ccc5c(c4)CCN5C(=O)Cc4ccccc4)csc23)cn1` [GSK2593074] was tested. Which “%Inh” value did it give?
**A.** 0%

**Q.** How did the “%Inh” value turn out when `O=C1NC(=O)C(c2ccccc2Cl)=C1Nc1cccc(Cl)c1` [SB-342409] was run?
**A.** 100%

**Q.** Which “%Inh” value does the source give for `COc1ccc(C2=C(Nc3cccc(O)c3)C(=O)NC2=O)cc1` [SB-390766] here?
**A.** 12%

**Q.** For `CN(C)CCNS(=O)(=O)c1ccc(-c2ccnc3[nH]ccc23)cc1` [GSK977620], which “%Inh” value is on record?
**A.** 18%

**Q.** Which “%Inh” value does the source give for `CC(C)c1nc(-c2cccc(NS(=O)(=O)c3c(F)cccc3F)c2)c(-c2ccnc(Nc3ccc(N4CCOCC4)nc3)n2)s1.Cl` [GSK1723980] here?
**A.** 11%

**Q.** `CCn1cnc2c(NCc3ccccc3)ncnc21` [SKF-96418] was tested. Which “%Inh” value did it give?
**A.** 0%

**Q.** For `COC(=O)Nc1nc2cc(Oc3ccc(NC(=O)Nc4cccc(SC)c4)cc3)ccc2[nH]1.Cl` [GW697999], which “%Inh” value is on record?
**A.** 0%

**Q.** With `O=C(Nc1n[nH]c2nc(-c3cccc(O)c3)ccc12)C1CC1` [SB-711805] as the compound, how does the “%Inh” value read?
**A.** 0%

**Q.** `CN(c1ccc(F)c(NC(=O)c2cccc(OC(C)(C)C#N)c2Cl)c1)c1ccc2nc(NC(=O)C3CC3)sc2n1` was tested. Which “%Inh” value did it give?
**A.** 4%

**Q.** Which “%Inh” value does the source give for `Cc1nn2c(=O)cc(N3CCO[C@H](C)C3)nc2n1Cc1cccc(Cl)c1Cl` [GSK2373693] here?
**A.** 7%

**Q.** With `Cl.O=C(Nc1ccc(Oc2ccc3[nH]c(NC(=O)c4ccco4)nc3c2)cc1)Nc1cc(C(F)(F)F)ccc1F` [GW683134] as the compound, how does the “%Inh” value read?
**A.** 12%

**Q.** With `N#CC1(c2cccc(C(=O)Nc3cccc(Oc4ccc5nc(NC(=O)C6CC6)sc5n4)c3)c2)CC1` as the compound, how does the “%Inh” value read?
**A.** 6%

**Q.** Which “%Inh” value does the source give for `COC(=O)Nc1nc2ccc(Oc3ccc(CC(=O)Nc4cc(C(F)(F)F)ccc4F)cc3)cc2[nH]1` [GW680903] here?
**A.** 0%

**Q.** How did the “%Inh” value turn out when `O=C(Nc1n[nH]c2nc(-c3ccccc3O)ccc12)C1CC1` [SB-711880] was run?
**A.** 0%

**Q.** `CNc1nccc(-c2ccc3c(N)n[nH]c3c2)n1` [GSK2206003] was tested. Which “%Inh” value did it give?
**A.** 0%

**Q.** How did the “%Inh” value turn out when `O=C(Nc1n[nH]c2cc(-c3cccs3)ccc12)C1CC1` [SB-731284] was run?
**A.** 0%

**Q.** With `CC(C)(C)c1ccc(C(=O)Nc2cn3cc(-n4ccnc4)ccc3n2)cc1` as the compound, how does the “%Inh” value read?
**A.** 0%

**Q.** With `Cc1ccc(Nc2ccnc(Nc3ccc(C)c(F)c3)n2)cc1O.Cl` [GW582868] as the compound, how does the “%Inh” value read?
**A.** 0%

**Q.** `Fc1cc(Cl)ccc1Nc1ccnc2cc(-c3ccc(CN4CCOCC4)o3)ccc12` [GW560109] was tested. Which “%Inh” value did it give?
**A.** 0%

**Q.** `Nc1cccc(-c2ccc3c(N)n[nH]c3c2)c1` [GSK2193613] was tested. Which “%Inh” value did it give?
**A.** 0%

**Q.** How did the “%Inh” value turn out when `Nc1ncnc2scc(-c3ccc(NC(=O)Cc4cc(F)ccc4F)cc3)c12.O=C(O)C(F)(F)F` [SB-731254-M] was run?
**A.** 0%

**Q.** How did the “%Inh” value turn out when `COc1cccc(-c2nc(-c3ccccc3)[nH]c2-c2ccncc2)c1` [SB-610250] was run?
**A.** 0%

**Q.** With `Cc1cccc(Nc2nc(NCCN)ncc2C(N)=O)c1` [GSK1292139] as the compound, how does the “%Inh” value read?
**A.** 0%

**Q.** Which “%Inh” value does the source give for `CN1CCN(Cc2ccc(NC(=O)Nc3ccc(N(C)c4ccnc(Nc5ccc(CS(C)(=O)=O)cc5)n4)cc3)cc2)CC1.Cl` [GW827654] here?
**A.** 0%

**Q.** `CN(c1ccc(NC(=O)Nc2cccc(Cl)c2)cc1)c1ccnc(N)n1.Cl` [GW830707] was tested. Which “%Inh” value did it give?
**A.** 3%
